Laboratory results reported in the supplement of paper PMC8728848.
Many of the other results were omitted from the sample, so the strongest signals are more common in it than they were.

What was measured:
Experiment in all cases: glycan array binding signal (z-score within array); higher = stronger binding
Details in all cases: glycan notation: IUPAC condensed, linker removed
Fuc(a1-2)Gal(b1-3)GlcNAc = target: Fuc(a1-2)Gal(b1-3)GlcNAc
Procedure, shortened: (§1)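 Arrays were curated from the Consortium for Functional Glycomics database, 3228 in total, and kept only where the protein sequence was available. Binding is expressed as a within-array Z-score. This score was averaged across arrays of the same protein sequence at different concentrations or buffers and across linkers, and negative values can be read as non-binding.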

[1] = target: Fuc(a1-2)Gal(b1-3)GlcNAc(b1-2)Man(a1-3)[Fuc(a1-2)Gal(b1-3)GlcNAc(b1-2)Man(a1-6)]Man(b1-4)GlcNAc(b1-4)[Fuc(a1-6)]GlcNAc
Procedure, shortened: as §1

[2] = target: Fuc(a1-2)Gal(b1-3)GlcNAc(b1-3)GalNAc
Procedure, shortened: as §1

[3] = target: Fuc(a1-2)Gal(b1-3)GlcNAc(b1-3)[Neu5Ac(a2-6)Gal(b1-4)GlcNAc(b1-6)]Gal(b1-4)Glc
Procedure, shortened: as §1

[4] = target: Fuc(a1-2)Gal(b1-4)GlcNAc(b1-6)GalNAc
Procedure, shortened: as §1

[5] = target: Fuc(a1-2)[Gal(a1-3)]Gal(b1-4)GlcNAc(b1-2)Man
Procedure, shortened: as §1

[6] = target: Fuc(a1-2)[Gal(a1-3)]Gal(b1-4)GlcNAc(b1-2)Man(a1-3)[Fuc(a1-2)[Gal(a1-3)]Gal(b1-4)GlcNAc(b1-2)Man(a1-6)]Man(b1-4)GlcNAc(b1-4)GlcNAc
Procedure, shortened: as §1

[7] = target: Fuc(a1-2)[Gal(a1-3)]Gal(b1-4)GlcNAc(b1-3)GalNAc
Procedure, shortened: as §1

[8] = target: Fuc(a1-2)[Gal(a1-3)]Gal(b1-4)GlcNAc(b1-3)[Fuc(a1-2)[Gal(a1-3)]Gal(b1-4)GlcNAc(b1-6)]GalNAc
Procedure, shortened: as §1

[9] = target: Fuc(a1-2)[GalNAc(a1-3)]Gal(b1-4)GlcNAc(b1-2)Man
Procedure, shortened: as §1

[10] = target: Fuc(a1-3)[Gal(b1-4)]GlcNAc(b1-3)GalNAc
Procedure, shortened: as §1

Fuc(a1-4)GlcNAc = target: Fuc(a1-4)GlcNAc
Procedure, shortened: as §1

[11] = target: Gal(a1-3)Gal(b1-4)GlcNAc(b1-2)Man(a1-3)[Gal(a1-3)Gal(b1-4)GlcNAc(b1-2)Man(a1-6)]Man(b1-4)GlcNAc(b1-4)GlcNAc
Procedure, shortened: as §1

[12] = target: Gal(a1-3)[Gal(a1-4)]Gal(b1-4)GlcNAc
Procedure, shortened: as §1

[13] = target: Gal(a1-4)Gal(b1-4)GlcNAc(b1-2)Man(a1-3)[Gal(a1-4)Gal(b1-4)GlcNAc(b1-2)Man(a1-6)]Man(b1-4)GlcNAc(b1-4)GlcNAc
Procedure, shortened: as §1

Gal(b1-3)Gal = target: Gal(b1-3)Gal
Procedure, shortened: as §1

[14] = target: Gal(b1-3)GalNAc(a1-3)[Fuc(a1-2)]Gal(b1-4)Glc
Procedure, shortened: as §1

[15] = target: Gal(b1-3)GlcNAc(b1-6)GalNAc
Procedure, shortened: as §1

Gal(b1-3)GlcNAc6S = target: Gal(b1-3)GlcNAc6S
Procedure, shortened: as §1

[16] = target: Gal(b1-3)[Fuc(a1-4)]GlcNAc
Procedure, shortened: as §1

Gal(b1-4)Gal = target: Gal(b1-4)Gal
Procedure, shortened: as §1

[17] = target: Gal(b1-4)GlcNAc(b1-2)Man(a1-3)[GlcNAc(b1-2)Man(a1-6)]Man(b1-4)GlcNAc(b1-4)GlcNAc
Procedure, shortened: as §1

[18] = target: Gal(b1-4)GlcNAc(b1-2)Man(a1-6)[Man(a1-3)]Man(b1-4)GlcNAc(b1-4)GlcNAc
Procedure, shortened: as §1

[19] = target: Gal(b1-4)GlcNAc(b1-2)[Gal(b1-4)GlcNAc(b1-4)]Man(a1-3)[Gal(b1-4)GlcNAc(b1-2)[Gal(b1-4)GlcNAc(b1-6)]Man(a1-6)]Man(b1-4)GlcNAc(b1-4)GlcNAc
Procedure, shortened: as §1

[20] = target: Gal(b1-4)GlcNAc(b1-2)[Gal(b1-4)GlcNAc(b1-6)]Man(a1-6)[Gal(b1-4)GlcNAc(b1-2)Man(a1-3)]Man(b1-4)GlcNAc(b1-4)[Fuc(a1-6)]GlcNAc
Procedure, shortened: as §1

[21] = target: Gal(b1-4)GlcNAc(b1-3)Gal(b1-4)GlcNAc(b1-2)Man(a1-3)[Gal(b1-4)GlcNAc(b1-3)Gal(b1-4)GlcNAc(b1-2)Man(a1-6)]Man(b1-4)GlcNAc(b1-4)GlcNAc
Procedure, shortened: as §1

[22] = target: Gal(b1-4)GlcNAc(b1-3)Gal(b1-4)GlcNAc(b1-2)[Gal(b1-4)GlcNAc(b1-3)Gal(b1-4)GlcNAc(b1-6)]Man(a1-6)[Gal(b1-4)GlcNAc(b1-3)Gal(b1-4)GlcNAc(b1-2)Man(a1-3)]Man(b1-4)GlcNAc(b1-4)GlcNAc
Procedure, shortened: as §1

[23] = target: Gal(b1-4)GlcNAc(b1-3)Gal(b1-4)GlcNAc(b1-6)[Gal(b1-3)]GalNAc
Procedure, shortened: as §1

B1: PX15642A-pgi-501-20-501 (Parabacteroides gingivalis) (protein)
chain: CELDRDPEGKDFQQPYTSFVQTKQNRDGLYALLRNTENPRMHFYQELQSDMYCTTITDGNSLAPFVNWDLGILNDHGRADEDEVSGIAGYYFVYNRLNQQANAFVNNTEAALQNQVYKNSTEIANAKSFLAEGKVLQALAIWRLMDRFSFHESVTEVNSGAKDLGVILLKEYNPGYIGPRATKAQCYDYILSRLSEAIEVLPENRESVLYVSRDYAYALRARIYLALGEYGKAAADAKMVVDKYPLIGAADASEFENIYRSDANNPEIIFRGFASATLGSFTATTLNGAAPAGKDIKYNPSAVPFQWVVDLYENEDFRKSVYIAKVVKKDKGYLVNKFLEDKAYRDVQDKPNLKVGARYFSVAEVYLILVESALQTGDTPTAEKYLKALSKARGAEVSVVNMEALQAERTRELIGEGSRLRDMVRWSIPNNHDAFETQPGLEGFANTTPLKAQAPVGFYAYTWEFPQRDRQTNPQLIKNWPI
glycan array binding signal (z-score) (Fuc(a1-2)Gal(b1-3)GlcNAc): -0.306
glycan array binding signal (z-score) [1]: 0.224
glycan array binding signal (z-score) [2]: -0.094
glycan array binding signal (z-score) [3]: -0.121
glycan array binding signal (z-score) [4]: 2.85
glycan array binding signal (z-score) [5]: -0.144
glycan array binding signal (z-score) [6]: 0.849
glycan array binding signal (z-score) [7]: 1.21
glycan array binding signal (z-score) [8]: 0.225
glycan array binding signal (z-score) [9]: -0.848
glycan array binding signal (z-score) [10]: -0.744
glycan array binding signal (z-score) (Fuc(a1-4)GlcNAc): 2.72
glycan array binding signal (z-score) [11]: -0.319
glycan array binding signal (z-score) [12]: 6.32
glycan array binding signal (z-score) [13]: 0.38
glycan array binding signal (z-score) (Gal(b1-3)Gal): 0.322
glycan array binding signal (z-score) [14]: 1.53
glycan array binding signal (z-score) [15]: -0.003
glycan array binding signal (z-score) (Gal(b1-3)GlcNAc6S): 0.706
glycan array binding signal (z-score) [16]: -0.298
glycan array binding signal (z-score) (Gal(b1-4)Gal): 0.332
glycan array binding signal (z-score) [17]: 0.359
glycan array binding signal (z-score) [18]: -0.027
glycan array binding signal (z-score) [19]: 0.733
glycan array binding signal (z-score) [20]: 0.317
glycan array binding signal (z-score) [21]: 2.09
glycan array binding signal (z-score) [22]: 2.23
glycan array binding signal (z-score) [23]: 2.71
